# Reference: PubChem BioAssay (NCATS)
# Values without a mark were called inactive. Calls come from the whole dose curve; as a rule, active = well fitted inhibition curve with a large enough effect; inconclusive = small, poorly fitted or top-dose-only effect; inactive = flat fitted curve, though single readings scatter.
# Molecular target: DNA polymerase III PolC-type (Bacillus subtilis (strain 168)) (UniProt P13267)
# Assay: qHTS Validation Assay for the Inhibitors of DNA Replication in Gram-Positive Bacteria (AID 485295);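 note: reconstituted holoenzyme with PolC plus beta clamp SSB and primase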
# Conditions: Gram-positive bacterial DNA replication assay; series mostly up to 57.1 µM; activity change, negative = inhibition: at the top concentration
# Description: B Subtilis DNA polymerase III holoenzyme complex was assayed for DNA production by fluorescent detection of the double-stranded DNA product with PicoGreen dye. The holoenzyme complex was reconstituted from the following purified protein components: DNA Polymerase III, beta subunit processivity factor, SSB single-stranded DNA binding protein, and Primase. Single-stranded, circular M13Gori was used as a substrate with dNTPs and NTPs also supplied to the substrate reagent. Compounds from the NCGC collection were incubated with the holoenzyme mixture for […] at room temperature to allow binding to occur, and then the reaction was started by the addition of substrate. After 30 min incubation at room temperature, PicoGreen solution containing EDTA was added to stop the reaction and to visualize the double-stranded DNA produced. Reaction progress was measured in a ViewLux CCD imager in fluorescence intensity mode by using 480 nm excitation and 540 nm emission filter set.
# 1. Thaw screening compounds.
# 2. Label assay plates. Prepare pipette tips, reagent reservoirs, buffers and controls.
# 1. Thaw Enzymes, DNA template, Nucleotides and PicoGreen dye concentrate. Thawed enzymes are stable on ice for ~1
# week. Other thawed components are stable indefinitely.
# 2. Prepare sufficient quantities of Enzyme, Substrate and PicoGreen Quench mixes (according to Table II). For the number of
# compound plates being screened.
# 3. Ensure that the tip wash station reservoirs have clean water and turn on recirculating chiller so that the chilled deck position
# 1. Load 2 uL of EDTA controls (250 mM, Background, 100 % inhibition) and 2 uL of DMSO controls (Negative control, 0%
# inhibition) in the screening plates (flat-bottomed black 384-well polypropylene, Greiner Bio-one).
# 2. Place Enzyme mix reservoir on the chiller position of the liquid handler deck. Make sure that chiller will maintain
# temperature of Enzyme mix at 4degC. Substrate mix and PicoGreen Quench can be stored at room temp.
# 3. Program liquid handling robotics to dispense 18 uL of Enzyme mix into assay plates. Wash tips.
# 4. Aspirate and dispense 2 uL of compound from compound plates, mix and Incubate at room temperature for 10 minutes.
# 5. Aspirate 5 ul of Substrate mix, dispense into assay plates and mix by pipetting. Wash tips.
# 6. Incubate at room temperature (21 +/- 1 deg C) for 20 minutes.
# 7. Quench reactions by addition of 25 uL PicoGreen Quench mix and mix by pipetting (using HTS robotics or bulk reagent
# dispenser such as a Multidrop or uFill). Keep plates in the dark or stacked until ready to read fluorescence.
# 8. Read fluorescence intensity of plates on plate reader using "Fluorescein (Ex 485 nm/ Em 535 nm, 0.1s)" setting.
# Chain of DNA polymerase III PolC-type (Bacillus subtilis (strain 168)) (P13267 whole entry, looked up): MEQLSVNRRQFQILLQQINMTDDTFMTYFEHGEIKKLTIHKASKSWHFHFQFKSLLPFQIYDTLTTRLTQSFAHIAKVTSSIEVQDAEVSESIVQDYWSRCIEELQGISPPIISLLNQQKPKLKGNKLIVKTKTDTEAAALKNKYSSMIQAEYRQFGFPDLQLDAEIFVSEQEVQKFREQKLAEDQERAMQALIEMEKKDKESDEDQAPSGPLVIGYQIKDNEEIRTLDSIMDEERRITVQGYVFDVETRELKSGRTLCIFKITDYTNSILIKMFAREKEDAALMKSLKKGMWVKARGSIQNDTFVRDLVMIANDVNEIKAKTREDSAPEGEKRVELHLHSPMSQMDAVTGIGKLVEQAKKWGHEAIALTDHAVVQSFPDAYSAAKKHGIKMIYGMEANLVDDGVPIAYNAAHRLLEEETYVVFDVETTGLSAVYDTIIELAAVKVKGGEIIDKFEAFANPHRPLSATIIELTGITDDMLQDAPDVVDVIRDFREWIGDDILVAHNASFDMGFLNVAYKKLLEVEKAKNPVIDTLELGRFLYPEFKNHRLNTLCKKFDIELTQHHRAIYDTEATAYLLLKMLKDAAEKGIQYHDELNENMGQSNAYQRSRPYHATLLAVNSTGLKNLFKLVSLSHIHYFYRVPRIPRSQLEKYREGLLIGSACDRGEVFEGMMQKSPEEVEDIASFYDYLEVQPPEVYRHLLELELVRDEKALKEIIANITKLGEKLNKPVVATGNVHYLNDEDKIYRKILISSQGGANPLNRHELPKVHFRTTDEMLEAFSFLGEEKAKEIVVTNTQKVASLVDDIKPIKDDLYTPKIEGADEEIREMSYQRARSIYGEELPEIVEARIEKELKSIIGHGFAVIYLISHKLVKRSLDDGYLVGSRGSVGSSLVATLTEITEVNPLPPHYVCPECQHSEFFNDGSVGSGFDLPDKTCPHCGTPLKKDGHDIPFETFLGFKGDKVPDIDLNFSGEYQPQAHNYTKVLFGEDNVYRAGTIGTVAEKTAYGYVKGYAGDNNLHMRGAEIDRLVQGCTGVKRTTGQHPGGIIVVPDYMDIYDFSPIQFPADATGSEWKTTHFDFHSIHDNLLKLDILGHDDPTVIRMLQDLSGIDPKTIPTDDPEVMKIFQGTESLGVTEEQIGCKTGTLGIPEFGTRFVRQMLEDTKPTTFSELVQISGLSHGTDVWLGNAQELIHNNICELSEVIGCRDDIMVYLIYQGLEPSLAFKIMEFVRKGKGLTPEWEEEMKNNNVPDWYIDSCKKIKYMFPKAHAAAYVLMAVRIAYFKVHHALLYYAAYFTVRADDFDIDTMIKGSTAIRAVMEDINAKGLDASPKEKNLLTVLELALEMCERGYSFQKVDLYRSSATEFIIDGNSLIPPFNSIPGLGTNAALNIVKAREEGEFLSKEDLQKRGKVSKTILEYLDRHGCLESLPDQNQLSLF
row,Structure (SMILES),"activity change, negative = inhibition"
1,C[N+](C)(C)CCOP(=O)(O)OP(=O)([O-])OC[C@H]1O[C@@H](n2ccc(N)nc2=O)[C@H](O)[C@@H]1O,5.2%
2,CCN1/C(=C/C(C)=O)Sc2ccc(OC)cc21,3.3%
3,NCCCCCCCCCCN,2.14%
4,NC(=O)C(=O)O,5.85%
5,O=C(O)CCCC[C@@H]1CCSS1,-4.78%
6,Oc1ccccc1O,2.42%
7,O=C(O)c1cc([N+](=O)[O-])ccc1NCCCc1ccccc1,-3.72%
8,Cn1c(=O)c2[nH]c(-c3ccccc3)nc2n(C)c1=O,9.31%
9,NC(=S)NCCC[C@H](N)C(=O)O,5.79%
10,Nc1ncnc2c1c(I)cn2[C@@H]1C[C@H](N)[C@@H](O)[C@H]1O,6.42%
11,CN(C)c1nc(N)c(C(=O)N=C(N)N)nc1Cl,-2.5%
12,CSc1ccccc1N1CCN(CCCCCC(=O)NC2CCCc3ccccc32)CC1 (stereo not given),5.17%
13,Cc1ccccc1CNc1ncnc2c1ncn2C1OC(CO)C(O)C1O (stereo not given),3.42%
14,CN(C)C(N)=NCCC[C@H](N)C(=O)O,2.36%
15,COc1cc2nc(N3CCN(C(=O)OCc4ccccc4)C(C(=O)NC(C)(C)C)C3)nc(N)c2cc1OC (stereo not given),1.75%
16,O=C1NC(=O)/C(=C/c2ccc(-c3ccc(F)cc3O)o2)S1,-18.5%
17,C[C@@H](NC(=O)/C(C#N)=C/c1ccc(O)c(O)c1)c1ccccc1,-7%
18,CN1CCc2cc(O)c(O)cc2C(c2ccccc2)C1 (stereo not given),5.48%
19,O=C(O)[C@@H]1C[C@H](C(=O)O)N1,-5.66%
20,CCCCC/C=C\CC(O)/C=C/c1cccc(CC(O)CCCCO)n1 (stereo not given),-4.91%

row,Structure (SMILES),"activity change, negative = inhibition"
1,O=C(O)c1cc(=O)c2ccccc2[nH]1,1.45%
2,NC[C@H]1O[C@@H](n2cnc3c(N)ncnc32)[C@H](O)[C@@H]1O,-3.92%
3,NC[C@@H]1O[C@H](C23CC4CC(CC(C4)C2)C3)Cc2c1ccc(O)c2O,-12.6%
4,Clc1ccc(N2CCN(Cc3cc4ccccn4n3)CC2)cc1,3.92%
5,Oc1ccc(C2CNCc3sccc32)cc1O (stereo not given),0.944%
6,O=c1[nH]c2cc([N+](=O)[O-])c([N+](=O)[O-])cc2[nH]c1=O,1.92%
7,CC(=O)N[C@H](C(=O)O)C(C)(C)SN=O,7.43%
8,Cc1ccc(O)c(N=Nc2ccccc2)n1,-6.04%
9,Oc1cc(O)cc(/C=C/c2ccc(O)c(O)c2)c1,-21.9%
10,NCC1OC(O[C@H]2[C@H](O)[C@@H](OC3C(O)C(N)CC(N)C3OC3OC(CO)C(O)C(O)C3N)O[C@@H]2CO)C(N)C(O)C1O (stereo not given in full),0.335%
11,O=C1C(SCCO)=C(SCCO)C(=O)c2ccccc21,-11%
12,COc1cc2c(CCNC(C)=O)c[nH]c2cc1Cl,1.82%
13,CN(C)CCC(c1ccc(Cl)cc1)c1ccccn1 (stereo not given),-4.62%
14,OC[C@H]1O[C@@H](n2cnc3c(NC4CCCC4)ncnc32)[C@H](O)[C@@H]1O,-5.31%
15,COc1cc(C(O)CO)ccc1OS(=O)(=O)O (stereo not given),-2.49%
16,Oc1cc2c(cc1O)CN(C(=S)NCCc1ccc(Cl)cc1)CCC2,-6.68%
17,COc1ccc2c(c1)CCC1C2CC[C@@]2(C)C1CC[C@@H]2NCCCCCCN1C(=O)CCC1=O (stereo not given in full),1.35%
18,C[C@@H](CN1CCC(Cc2ccccc2)CC1)[C@@H](O)c1ccc(O)cc1,5.97%
19,Nc1ncnc2c1ncn2[C@@H]1O[C@H](COP(=O)(O)OP(=O)(O)OP(=O)(O)OP(=O)(O)OC[C@@H]2O[C@H](n3cnc4c(N)ncnc43)[C@@H](O)[C@H]2O)[C@@H](O)[C@H]1O,-1.44%
20,CC(C)NC[C@H](O)COc1cccc2[nH]ccc12,0.805%
